# High-throughput results: PubChem BioAssay, several laboratories
# MRP resist rev = MRP-mediated drug resistance reversal | H69AR cells + 2 uM doxorubicin, CellTiter-Glo, 72 h | actives 0.04% (n = 85,000) | differential viability (reversal), % at 10 µM;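 active = viability drop by adding the cancer drug above about 55%, with treated viability meeting a 40% cutoff, limit read from the data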;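 note: viability without doxorubicin minus viability with 2 µM doxorubicin for each compound; larger differential means the compound sensitizes cells more to doxorubicin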
# Phagocytosis inh = inhibitors of macrophage phagocytosis. J774A.1 macrophage IgG-bead phagocytosis, imaging. inhibition, % at 5 µM. actives 0.07% (n = 110,000). AID 1029;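 active = inhibition above the mean of the plate negative controls plus 5 SD, cut at about 13% in these data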;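 note: phagocytic index as fraction of beads internalized from green versus red external bead signal; plate controls were DMSO negative control for no effect and cytochalasin-D positive control for full effect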
# MRP-1 activ = MRP-1 activation; H69AR cells + doxorubicin, viability rescue, CellTiter-Glo; viability increase, % at 10 µM; actives 0.61% (n = 140,000);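 active = viability gain under doxorubicin at or above a set limit, the compound median plus 3 SD, cut at about 4.7% in these data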;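 note: MRP-1 overexpressing cells given doxorubicin 25 µM after compound pretreatment; 18-22 h compound pretreatment then 72 h with doxorubicin before readout; 0% = doxorubicin-only wells and 100% = vehicle-treated cells without doxorubicin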
# Numbers without * were called inactive; . = not tested or not shown; + = active, no number; [ ] = another dose, or the depositor's remark. Most compounds without a hit are left out; they make up all but 0.69% or so of the library.
SMILES,MRP resist rev,Phagocytosis inh,MRP-1 activ
CCCCOC(=O)Nc1ccc(S(=O)(=O)Nc2ccc([N+](=O)[O-])cc2)cc1,.,-5,4.7*
N#Cc1c(N)n(CCOC(=O)c2cccc([N+](=O)[O-])c2)c2nc3ccccc3nc12,.,2,-2
O=C(CNS(=O)(=O)c1ccc(Cl)cc1)OCC(=O)N1CCCc2ccccc21,.,-10,4
O=C(O)C1CCCCC1C(=O)NCCc1ccc(Cl)cc1 (centres undefined),-3,0,2
Cc1ccc(/C(=N\O)c2oc3c(C)c4oc(=O)cc(C)c4cc3c2C)cc1,-5,.,-7
COc1cccc(NC(=O)c2oc3ccccc3c2NC(=O)C(C)(C)C)c1,-2,0,3
COc1ccc(C(=O)Nc2ccccc2Cc2ccccc2)c(OC)c1,.,-10,5.3*
O=C1CSC(=NC(=O)c2ccccc2)N1,-12,0,6.2*
COc1nccnc1NS(=O)(=O)c1ccc(NS(=O)(=O)c2ccc(NC(C)=O)cc2)cc1,-15,.,-2
COc1ccc(/C=N/Nc2cc(N(C)C)nc(N(C)C)n2)cc1,.,-14,0
CCOc1ccc(Cn2nnc(C(=O)NCCc3ccc(Cl)cc3)c2N)cc1,2,0,5.1*
CCCCOC(=O)Nc1ccc(C(N)=O)cc1,6,0,-2
Cc1cc(Br)ccc1NCc1ccccn1,.,.,-2
Cc1cccc(N2C(=O)C(Oc3ccc(Cl)cc3Cl)C2C=O)c1C (centres undefined),.,-9,-5
COc1ccc(NC(=O)CSc2nc(O)cc(=O)n2-c2ccccc2OC)cc1,-1,-1,1
Cc1cccc(Nc2nnc(SCC(=O)Nc3cccc(S(=O)(=O)N4CCCCC4)c3)s2)c1,.,-11,-1
COC(=O)c1ccc(NC(=O)C2CCN(C(=O)c3cc(OC)c(OC)c(OC)c3)CC2)cc1,13,1,0
O=C(Cn1cc([N+](=O)[O-])cn1)NCc1cc2ccccc2[nH]1,.,-2,-2
COc1ccc(CN=C2NC(=O)CC(C(=O)Nc3ccc([N+](=O)[O-])cc3C)S2)cc1 (centres undefined),.,-8,4
Cc1ccc(NC(=O)Cc2csc(-c3ccccc3)n2)cc1F,.,5,5.1*
CCN(CC)c1cc2nc(C)n(Cc3ccccc3)c(=O)c2cc1NC(=O)C1CC1,-6,.,4.8*
CNS(=O)(=O)c1cnccc1N1CCN(c2cccc(C(F)(F)F)c2)CC1,.,.,-3
CCc1c(C)nc2c(OC)cccc2c1SCCC(=O)O,.,37*[artifact],0
COc1ccc(/C=N/Nc2cc(OC)ncn2)cc1,.,-8,5.4*
Cc1ccc(C(=O)NC(NC(=S)Nc2ccc(S(N)(=O)=O)cc2)C(Cl)(Cl)Cl)cc1 (centres undefined),.,-8,-2
SMILES,MRP resist rev,Phagocytosis inh,MRP-1 activ
CCOc1ccc(Cn2nnc(C(=O)NCCc3ccccc3)c2N)cc1,0,0,7.8*
COc1ccc(-c2[nH]ncc2-c2cnn(-c3ccccc3)c2)c(O)c1,.,-1,46*
NS(=O)(=O)c1ccc(N=Nc2c(-c3ccccc3)[nH]n(-c3nc(-c4ccccc4)cs3)c2=O)cc1,.,-12,5.3*
COc1cccc(Cn2nnc(C(=O)NCc3ccccc3Cl)c2N)c1,7,-1,1
O=C(Nc1ccc(Cl)cc1)C1CCCN(S(=O)(=O)c2cnc[nH]2)C1 (centres undefined),11,0,4.9*
CC(C)CC1(C(=O)NCc2cc(F)cc(C(F)(F)F)c2)C=CCN1C(=O)c1ccccc1 (centres undefined),.,.,-2
O=C(O)c1ccc(N=NN2CCCCCC2)cc1,.,-4,-3
O=C1CC(N2CCN(c3ccccc3F)CC2)C(=O)N1c1ccc(F)cc1 (centres undefined),-1,.,.
Cc1ccc(S(=O)(=O)NC(=O)c2cc(C)n(-c3ccccc3)c2C)cc1,.,-13,-2
Cc1ccc(C)c(N2C(=O)c3cc(N4CCOCC4)c([N+](=O)[O-])cc3C2=O)c1,.,-2,-2
O=S(=O)(/C=C/c1ccccc1)NCc1ccccc1Cl,.,.,-2
O=C(c1ccc(-c2cccc(Cl)c2)o1)N1CCN(c2ccc([N+](=O)[O-])cc2)CC1,.,-1,4.7*
COc1cc(SC)ccc1C(=O)NCCOc1ccc(Cl)cc1,.,-2,6.4*
Cc1ccc(-c2cc3nc(-c4ccccc4)cc(N4CCOCC4)n3n2)cc1,18,.,-2
CCCn1c(C)cc(/C=C(\C#N)C(=O)OCC(=O)Nc2ccc(OC)c(Cl)c2)c1C,.,-4,9.4*
O=C1OC(Nc2ncccn2)c2ccccc21 (centres undefined),24,-1,-1
N#C/C(C(=O)N1CCOCC1)=C1/SC(Cc2ccccc2)C(=O)N1c1ccccc1 (centres undefined),5,-1,3
CCN(C(=O)COC(=O)c1cccnc1Nc1ccccc1F)C1CCS(=O)(=O)C1 (centres undefined),.,2,2
CCOC(=O)N1CCN(c2nc(-c3ccco3)cc(C(F)(F)F)n2)CC1,5,.,-1
CCNC(=O)CSc1nnc(-c2ccccc2Br)n1-c1cccc(C(F)(F)F)c1,.,-7,-2
CC(=O)Nc1nnc(Cc2ccccc2)s1,3,-1,1
Cc1nnc(NC(=O)CC(NC(=O)C(F)(F)F)c2ccccc2)s1 (centres undefined),.,-3,4
CN(C)c1ccc(/C=C(\Cl)c2nc3ccccc3s2)cc1,.,-3,-4
COc1ccc(/C=N/NC(=O)CCSc2nc3ccccc3s2)cc1,.,1,-2
Cc1cccc2sc(NC(=O)c3ccc(NS(=O)(=O)c4cccs4)cc3)nc12,.,.,-3
SMILES,MRP resist rev,Phagocytosis inh,MRP-1 activ
CCCCNC(C(=O)Nc1ccc(Cl)c([N+](=O)[O-])c1)c1ccccc1 (centres undefined),.,-7,0
Cc1ccc(Nc2nc(N)nc(CN3CCN(c4ccccc4)CC3)n2)cc1Cl,-5,+,-4
Cc1ccccc1NC(=O)COc1nsnc1N1CCOCC1,-4,1,0
CC(C(=O)N1c2ccccc2CCc2ccccc21)n1nnc(-c2ccc(N(C)C)cc2)n1 (centres undefined),0,.,8.2*
O=C(Nc1ccccc1-c1nc2ccccc2[nH]1)c1sc2ccccc2c1Cl,.,-2,-5
Cc1c(NC(=O)Cc2ccccc2)cccc1C(=O)NN1C(=O)c2ccccc2C1=O,.,5,3
COC(=O)N/N=C/c1ccc(-c2ccc(C)c(Cl)c2)o1,.,-9,7.5*
COc1ccccc1CCn1cnc2c3cc(C)ccc3n(C)c2c1=O,-5,-1,-1
CC(OC(=O)CNC(=O)c1ccccc1F)C(=O)Nc1nc(-c2ccccc2)cs1 (centres undefined),.,3,2
Cc1ccc(S(=O)(=O)NC(=O)c2cc(C)n(-c3cc(S(=O)(=O)N4CCOCC4)ccc3N3CCCC3)c2C)cc1,.,0,5.0*
Cc1cc(Br)ccc1OCC(=O)NNC(=O)c1cnccn1,.,-5,1
CC(=O)N/C(=C\c1ccccc1)C(=O)OCC(=O)N(C)C1CCCCC1,.,-9,-2
CCOc1ccccc1NC(=O)C1CCCCN1S(=O)(=O)c1ccc(F)cc1 (centres undefined),-28,5,-2
COc1ccc(NS(=O)(=O)c2cc(N/C(=N\S(=O)(=O)c3ccccc3)c3ccc(F)cc3)ccc2Cl)cc1,.,-8,-3
COc1ccccc1NC(=O)c1sc2nc(-c3ccco3)ccc2c1N,-13,0,8.3*
O=C1CC(C2CCCO2)C(=O)N1c1cccc(Cl)c1 (centres undefined),6,2,1
